Screens deposited in PubChem BioAssay by National Center for Advancing Translational Sciences (NCATS).
Rows were chosen to be rich in hits. Some 3.1% of all compounds tested hit in one or more screens of this group.
Tau fluor cs: Counterscreen qHTS for Inhibitors of Tau Fibril Formation, Fluorescence Polarization; tau K18 P301L Alexa594 fluorescence, heparin fibrillization; Potency, µM (highest dose often 57.7 µM); actives 0.93% (n = 280,000); also: nearly all actives have a fitted effect of over 55% in size
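Human tau K18 P301L (15 uM unlabeled, 0.24 uM Alexa 594-labeled) in 100 mM sodium acetate pH 7 with 20 uM heparin, 6 hr at 37 C. ThT 30 uM added, 1 hr ambient; Alexa 594 FP and total fluorescence read at 555/632 nm.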
Tau FP inhib: qHTS for Inhibitors of Tau Fibril Formation, Fluorescence Polarization | Potency, µM (doses to about 57.7 µM), most hits filed as inhibitors | K18 P301L tau heparin fibrillization, Alexa594 FP, 6 h | actives 0.39% (n = 280,000) | AID 1468, 2008; also: nearly all actives have a fitted effect of over 55% in size
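Compound effects on tau fibrillization are measured by Alexa 594 fluorescence polarization (ex 555, em 632 nm). K18 P301L tau is used at 15 uM with 0.24 uM labeled tracer, and 20 uM heparin induces aggregation over 6 hr at 37 C.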
Tau fibril ThT: qHTS for Inhibitors of Tau Fibril Formation, Thioflavin T Binding | recombinant tau K18 P301L (four-repeat tau fragment), heparin-induced fibrillization, ThT fluorescence | actives 2.1% (n = 270,000) | AID 1460, 2008 | Potency, µM (series often up to 57.4 µM), most hits filed as inhibitors; also: nearly all actives have a fitted effect of over 55% in size
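Tau K18 P301L fragment (15 uM unlabeled plus 0.24 uM Alexa 594-labeled) in 100 mM sodium acetate pH 7 with compound, fibrillization induced by 20 uM heparin for 6 hr at 37 C. Thioflavin T (30 uM) added, fluorescence read after 1 hr (ex 450, em 510 nm).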
TR SRC2 fluor cs: Total Fluorescence Counterscreen for Inhibitors of the Interaction of Thyroid Hormone Receptor and Steroid Receptor Coregulator 2; TRb/SRC2 Texas Red total fluorescence interference; Potency, µM (titrated, usually from 106 µM); actives 0.29% (n = 280,000); active = well fitted curve in either direction with a large enough effect; inconclusive = small, poorly fitted or top-dose-only effect
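Flags fluorescent or light-absorbing compounds by total fluorescence, S + 2P, at 555 nm excitation and 632 nm emission. Mixture: 20 nM Texas Red SRC2 peptide, 0.6 uM human TRb LBD, 1 uM T3, 5% DMSO; compound exposure 5 h at ambient temperature.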
RGS12 GoLoco inh: qHTS Assay for Inhibitors of RGS12 GoLoco Motif Activity (Red Fluorophore). actives 0.44% (n = 230,000). Gai1:RGS12 GoLoco peptide FP, rhodamine, 10 min. AID 880, 2007. Guanine nucleotide-binding protein G(i) subunit alpha-1 (Homo sapiens), P63096. Potency, µM (doses to about 61.6 µM), actives largely listed as inhibitors; active = well fitted inhibition curve with a large enough effect, not every such curve was filed as active; inactive = no such curve, though single readings can be large or run the other way; also: nearly all actives have a fitted effect of over 30% in size
TRb-SRC2 inh: qHTS for Inhibitors of the Interaction of Thyroid Hormone Receptor and Steroid Receptor Coregulator 2. TRbeta-SRC2 peptide binding, fluorescence polarization; receptor liganded with 1 µM T3. actives 0.065% (n = 280,000). Thyroid hormone receptor beta (Homo sapiens), P10828. Potency, µM (highest dose often 106 µM), most hits filed as inhibitors; also: nearly all actives have a fitted effect of over 50% in size
Target sequence (P10828 whole entry, looked up): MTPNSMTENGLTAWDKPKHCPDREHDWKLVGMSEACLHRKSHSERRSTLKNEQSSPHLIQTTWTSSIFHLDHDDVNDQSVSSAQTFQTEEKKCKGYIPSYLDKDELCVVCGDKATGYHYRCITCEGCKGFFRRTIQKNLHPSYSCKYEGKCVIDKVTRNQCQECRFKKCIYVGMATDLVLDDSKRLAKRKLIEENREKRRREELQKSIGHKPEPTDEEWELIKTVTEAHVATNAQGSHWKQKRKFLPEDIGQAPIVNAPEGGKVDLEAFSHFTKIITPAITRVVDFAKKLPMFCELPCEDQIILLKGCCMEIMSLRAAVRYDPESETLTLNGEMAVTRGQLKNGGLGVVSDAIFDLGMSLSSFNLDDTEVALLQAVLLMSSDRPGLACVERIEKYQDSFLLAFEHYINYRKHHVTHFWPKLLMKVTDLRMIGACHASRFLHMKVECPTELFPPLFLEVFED
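Read-out is fluorescence polarization (555 nm excitation, 632 nm emission) of a Texas Red SRC2 coactivator peptide; loss of signal reflects blocked binding to human TRb ligand-binding domain in the presence of 1 uM T3.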
Hits are given with their value; n = inactive; u = inconclusive; x = not tested or not shown; [ ] = dose if it differs, or a comment. Unless noted, calls follow the shape of the dose curve; as a rule, active = well fitted curve in the direction sought with a large enough effect; inconclusive = small, poorly fitted or top-dose-only effect, or another doubt; inactive = no such curve, though single readings can be large; an effect the other way counts as inactive or inconclusive.

SMILES	Tau fluor cs	Tau FP inhib	Tau fibril ThT	TR SRC2 fluor cs	RGS12 GoLoco inh	TRb-SRC2 inh
CCC1Cc2c(nc(N)c3c(N)nc(N4CCCCC4)c(C#N)c23)O1 (stereo not drawn)	16µM[quencher]	n	u	n	n	n
Nc1[nH]nc2ncc3cc4ccccc4nc3c12	n	n	n	n	n	n
Cc1cc(C)cc(NC(=O)Nc2cc(S(=O)(=O)N(C)C)ccc2C)c1	16µM[quencher]	u	n	n	n	n
Oc1ccccc1C(Nc1nccs1)c1ccc2cccnc2c1O (stereo not drawn)	u	n	20µM	n	n	n
CSc1nnc(-c2ccccc2N=Cc2c(C)[nH]n(-c3ccc4ccccc4c3)c2=O)c(=O)[nH]1	n	n	22µM	n	n	n
O=C(N/N=C/c1ccccc1)c1ccc(N2CCOCC2)c([N+](=O)[O-])c1	n	n	n	n	n	n
COC(=O)N/N=C/c1cn(Cc2ccc(Cl)cc2Cl)c2ccccc12	u	n	n	n	n	n
O=C(CSCc1c(Cl)cccc1Cl)Nc1ccc2c(c1)OCCO2	n	n	n	n	n	n
O=C(Nc1ccc(Cl)cc1Cl)NC1CCN(S(=O)(=O)c2ccc(F)cc2)CC1	u	25µM	x	n	n	n
O=C(c1cc2nc(-c3ccc(F)cc3)cc(C(F)(F)F)n2n1)N1CCCC1	n	n	n	n	n	n
Cc1cc2nc(CO)[nH]c2cc1C	n	n	n	n	n	n
Cc1cc2ccccn2c1C(=O)c1ccncc1	n	n	n	n	n	n
O=C1/C(=C/c2ccco2)SC(=S)N1c1cccnc1	u	u	15.8µM	n	n	n
Cc1sc2nc(CSc3n[nH]c(N)n3)[nH]c(=O)c2c1C	n	n	u	n	n	n
CCCCN(CCCNC(=O)c1c(C)cc(=O)oc1C)c1ccccc1	n	n	u	n	n	n
CCSC1=N/C(=C\c2ccc(-c3ccccc3[N+](=O)[O-])o2)C(=O)S1	u	u	5µM	u	n	u
COc1ccc(-n2c(=O)n(Cc3ccccc3)c(=O)c3[nH]cnc32)cc1	n	n	n	n	n	n
COc1cccc(CN2CCN(C(=O)c3cc(-c4cccnc4)nc4ccc(C)cc34)CC2)c1	n	n	n	n	n	n
COc1ccccc1NC(=O)CSc1nnc2c(n1)[nH]c1ccccc12	u	u	u	n	x	n
O=C(NC1CCCc2ccccc21)c1ccc2c(c1)sc1nc(-c3ccc(F)cc3)cn12 (stereo not drawn)	n	n	n	n	x	n
COC(=O)Cn1c(=O)c2c(n(Cc3ccccc3)c1=O)N/C(=C/c1ccc(OC)cc1)C2=O	u	n	u	n	n	n
Cc1cccc(NC(=O)c2c(NC(=O)C(F)(F)F)sc3c2CCCCC3)c1	u	n	15.8µM	n	x	n
Cc1nn2c(NC(C)C)c3c(nc2c1-c1ccccc1)CCC3	u	u	28.2µM	n	n	n
O=C(Cn1c(-c2ccccc2)noc1=O)Nc1ccc(N2CCCCCC2)cc1	14µM[quencher]	u	n	n	n	n
CCC1c2ccc(C)n2CCN1C(=O)Nc1cc(Cl)ccc1OC (stereo not drawn)	n	u	22µM	n	n	n
O=c1n(Cc2ccccc2)nc2n1-c1ccccc1OC2	n	n	n	10µM[quencher]	x	n
O=C(O)c1ccc(NCCc2ccc(Cl)cc2)c([N+](=O)[O-])c1	n	n	5.6µM	n	n	n
O=C(O)c1ccc2c(c1)C(=O)/C(=C\c1ccco1)C2=O	u	15.8µM	11.2µM	u	n	n
